Consider 19 compounds from PubChem BioAssay (EPA / NIEHS).

In general, AC50 refers to the midpoint of the concentration-response curve, whichever way the signal moves.

Active and inactive are the calls of the source. How the source made its calls: active means hit-call score of the fitted dose curve at least 0.9, where 1 is the maximum; inactive means score below 0.9.

Read-out in this assay: Vascular cell adhesion molecule 1 (VCAM1), VCAM1 (gene 7412)
Put plainly: BSK_LPS_VCAM1: BioMAP Diversity Plus: LPS Assay for Vascular cell adhesion molecule 1 (VCAM1) Biomarker Activity (AID 2283086). The following applies: primary human HUVEC with PBMC; actives raise or lower the signal. A digest of the protocol: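 Cells are dosed in an LPS-stimulated endothelial/mononuclear co-culture and, after 24 h, VCAM-1 is quantified by ELISA. Activity in either direction is fitted relative to the DMSO negative control.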
For the compound `O=C(O)c1cn(C2CC2)c2cc(N3CCNCC3)c(F)cc2c1=O`, the outcome was inactive.

With `C=C(C)C(=O)O[C@H]1C[C@@H]2CC[C@@]1(C)C2(C)C`, the AC50 was 30.6 µM (active).

Regarding `CCCCCCCCCCCCCCCCCC(=O)OCC(CC)CCCC` (centres undefined), the result was inactive.

On to `CC(C)(COC(=O)c1ccccc1)COC(=O)c1ccccc1`, for which the concentration at half-maximal activity (AC50) is 26.2 µM (active).

Turning to `O=C(O)C[C@H](O)C[C@H](O)/C=C/c1c(C2CC2)nc2ccccc2c1-c1ccc(F)cc1`, the result was inactive.

As to `CCc1c(C)cc(N)c(CC)c1N`, the result was inactive.

Regarding `CC(=O)OCCC(C)CC(C)(C)C` (centres undefined), the result was inactive.

As to `O=C(O)c1cn(-c2ccc(F)cc2)c2cc(N3CCNCC3)c(F)cc2c1=O`, the outcome was inactive.

As for `CCn1c2ccccc2c2cc(N)ccc21`, the result was inactive.

As to `O=C1OC2(c3cc(Br)c(O)c(Br)c3Oc3c2cc(Br)c(O)c3Br)c2c(Cl)c(Cl)c(Cl)c(Cl)c21`, the concentration at half-maximal activity (AC50) was 5.55 µM (active).

As for `OC1OC[C@@H](O)[C@H](O)[C@H]1O` (some centres undefined), the outcome was inactive.

Regarding `BrC1CCC(Br)C(Br)CCC(Br)C(Br)CCC1Br` (centres undefined), the half-maximal activity concentration (AC50) is 4.54 µM (active).

As for `Nc1cc([N+](=O)[O-])ccc1Cl`, the result was inactive.

Turning to `CC(=O)O[C@]1(C(C)=O)CC[C@H]2[C@@H]3C[C@H](C)C4=CC(=O)CC[C@]4(C)[C@H]3CC[C@@]21C`, the outcome was inactive.

Regarding `CCCCC(CC)COC(=O)/C=C\C(=O)OCC(CC)CCCC` (centres undefined), the half-maximal activity concentration (AC50) was 11.9 µM (active).

As for `CCCCCCCCCC=O`, the outcome was inactive.

As to `CC1COc2ccccc2N1C(=O)C(Cl)Cl` (centres undefined), the AC50 is 9.65 µM (active).

On to `O=P(c1ccccc1)(c1ccccc1)c1ccccc1`, for which the outcome was inactive.

As to `OC[C@H]1O[C@H](O[C@]2(CCl)O[C@H](CCl)[C@@H](O)[C@@H]2O)[C@H](O)[C@@H](O)[C@H]1Cl`, the outcome was inactive.
